This is an account of results in PubChem BioAssay (NCATS).

Molecules are shown by their SMILES. Results filed as inconclusive are left out. Entries that show only a call come without a potency. A number with no mark means an inactive call. Active and inactive are the calls of the source. Calls come from the whole dose curve; as a rule, active = well fitted inhibition curve with a large enough effect; inconclusive = small, poorly fitted or top-dose-only effect; inactive = no such curve, though single readings can be large or run the other way.
Potency is the fitted concentration of half-maximal effect.

A short description of this test: Primary fluorescence-based thiol-reactive (MSTI) qHTS assay for identification of artifact compounds. (AID 1845221).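 For activity change, negative = thiol reactive: thiol-reactive compounds lower the probe fluorescence signal.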 Note: nearly all actives have a fitted effect of over 65% in size. The note with it: MSTI thiol-reactivity probe, 1 h; series mostly up to 53.8 µM. The text has this:
PI: Alexander Tropsha Ph.D.
UNC Eshelman School of Pharmacy
University of North Carolina, Chapel Hill, North Carolina
Hits from high-throughput screening (HTS) of chemical libraries are often false positives due to their interference with the assay detection technology. In response to this problem, we generated the largest publicly available library of chemical liabilities and developed a free webtool to predict HTS artifacts, both of which are described herein. More specifically, we generated, curated, and integrated HTS datasets for thiol reactivity, redox activity, and luciferase (firefly and nano) activity. Using these curated datasets, we developed and validated several Quantitative Structure-Interference Relationship (QSIR) models to predict nuisance behavior. […] These models were employed for virtual profiling of the National Center for Advancing Translational Science's (NCATS) in-house library, and 256 compounds for each assay were selected for the experimental validation of nuisance behavior. The BA for these external predictions ranged from 58 to 78% for compounds within the applicability domains of the models. […] The models developed in this study, along with aggregation models previously developed by our group (SCAM Detective) were implemented in "Liability Predictor," an online tool which may be used as part of chemical library design or for triaging HTS hits. Both the models and the curated datasets are publicly available at https://liability.mml.unc.edu/.
SEQUENCE No. (e.g., 1, 2, 3, etc.); […] (e.g., Cells, Incubation, Reagent, etc.); VALUE; DESCRIPTION.
1; Reagent; 4 uL; […].
2; Compounds and control; 16 nL; Kalypsis pin tool (Wako USA) equipped with a 1536-well pin head.
4; Detection; Fluorescence, ViewLux microplate reader, 525 nm excitation, 598 nm emission.
NOTES (numbers refer to Sequence numbers above)
1. Assays determining (E)-2-(4-mercaptostyryl)-1,3,3-trimethyl-3H-indol-1-ium (MSTI) reactivity were performed as previously described in the literature with modifications for the quick identification of compounds reacting with thiol. In brief, 4 uL of MSTI or positive control Acetyl-MSTI (final concentrations of 4 uM and 4 uM, respectively) in assay buffer (2% DMSO in 1X PBS pH 7.4) was dispensed into all wells of a 1536-well assay plate (solid-bottom black plate; Greiner Bio One, Monroe, NC).
2. A Wako Pin-tool (Wako Automation, Richmond, VA) was used to transfer 16 nL of compounds (consisting of 7-plates in qHTS format, final concentration range 18.3 nM to 114 uM) or control MLS001163887 (final concentration range 1.22 nM to 40 uM).
3. Plates were centrifuged (121xg, 15 seconds) and incubated for 1 hour at room temperature protected from light.
4. Samples were read for fluorescence (Ex/Em = 525(20)/598(25) nm) on a ViewLux CCD imager (PerkinElmer). Data were normalized to Acetyl-MSTI (0% activity) and MSTI (100% activity) and the resulting percent inhibition data were fitted to a 4-parameter Hill equation using NCATS in-house software.
(In qHTS, concentration-response curves come from the screen itself.)
For `Cc1occc(=O)c1O[C@@H]1O[C@H](COC(=O)CC(C)(O)CC(=O)O)[C@@H](O)[C@H](O)[C@H]1O` (stereo not given in full), the Potency entry is “inactive”.

Consider `Cc1ccc2[nH]c(=O)c(C3=NN(C(=O)CCC(=O)O)C(c4ccc(Br)cc4)C3)c(-c3ccccc3)c2c1` (stereo not given), for which the Potency entry was “inactive”.

Turning to `CCc1nnc(NS(=O)(=O)c2ccc(NC(=S)NC(=O)/C=C/c3ccc(F)cc3)cc2)s1`, the Potency result was “inactive”.

As for `CC1=CCC[C@@H]2[C@](CCc3ccoc3)(C(=O)O)[C@H](C)CC[C@@]12C`, the Potency result was “inactive”.

Take `CC(C)C1CCC(CO)=CC1/C=C(\CO)C(=O)OCC1(O)CCC(C(C)C)C2C=C(C(=O)O)COC(=O)C21` (stereo not given): the Potency result is “inactive”.

`Cc1ccccc1N1CCN(S(=O)(=O)C[C@]23CC[C@H](C[C@@H]2NC(=O)[C@@H](N)CCS(C)(=O)=O)C3(C)C)CC1`: the Potency result was “inactive”.

For the compound `CCN(CCN(C)C)C(=O)CNCc1cc(C(N)=O)ccn1`, the Potency entry was “inactive”.

In the case of `C=C(C)C1Cc2c(ccc3c2OCC(c2ccc(O)cc2O)C3)O1` (stereo not given), the Potency entry was “inactive”.

Take `CC1OC(O[C@@H]2[C@H](O)[C@@H](OC3OC(CO)C(O)C(O)C3O)[C@H](OC(=O)[C@]34CCC(C)(C)C[C@H]3C3=CCC5[C@@]6(C)CC[C@H](O[C@@H]7O[C@H](C(=O)O)[C@@H](O)[C@H](O[C@@H]8OC[C@@H](O)[C@H](O)[C@H]8O)[C@H]7O[C@@H]7O[C@H](CO)[C@H](O)[C@H](O)[C@H]7O)[C@@](C)(C=O)C6CC[C@@]5(C)[C@]3(C)C[C@H]4O)O[C@@H]2C)C(O)C(O)C1OC1OCC(O)C(O)C1O` (stereo not given in full): the activity change, negative = thiol reactive was 299% [at 6.41 µM].

In the case of `COc1cc(OC)cc(-c2ccc3c(-c4ccc(F)cc4)[nH]nc3n2)c1`, the Potency result is “inactive”.

On to `CCC/C=C1\OC(=O)C2=C1CCC(O)C2O` (stereo not given), for which the Potency entry is “inactive”.

In the case of `CC(C)(Oc1ccc(-c2nc3cc(Cl)ccc3s2)cc1)C(=O)O`, the Potency entry was “inactive”.

Regarding `CC(=O)OC1CC(C(C)(C)O)OC2CCC3(C)OC4=C(C(=O)C=C5C(C)C(OC(C)=O)C6(C)C(C)OC546)C(O)C3C12C` (stereo not given), the Potency result is “inactive”.

In the case of `COc1cccc(OC)c1-c1ccc(C[C@H](NC(=O)c2c(Cl)cccc2Cl)C(=O)O)cc1`, the Potency entry was “inactive”.

`Cc1c(-c2ccc3c(c2)OCO3)oc2ccc(C(O)C(C)O)cc12` (stereo not given): the Potency result was “inactive”.

Turning to `CC1(C)[C@@H]2CC=C(CO[C@@H]3O[C@H](CO[C@@H]4OC[C@H](O)[C@H](O)[C@H]4O)[C@@H](O)[C@H](O)[C@H]3O)[C@H]1C2`, the Potency entry is “inactive”.

Regarding `COc1cc2c(cc1O)C(c1ccc(O)cc1)C(C)C(C)C2` (stereo not given), the Potency result is “inactive”.

For the compound `Fc1ccccc1-c1nc2ccn(Cc3ccc(-c4ccc(C(F)(F)F)cc4C(F)(F)F)nn3)cc-2n1`, the Potency result is “inactive”.

Regarding `C[C@]1(OC(=O)/C=C/c2ccccc2)C[C@@H](O)[C@]2(O)C=CO[C@@H](O[C@@H]3O[C@H](CO)[C@@H](O)[C@H](O)[C@H]3O)[C@@H]21`, the Potency entry was “inactive”.

Regarding `C[C@@H]1O[C@@H](OC2C(O[C@H]3[C@H](O[C@H]4CC[C@@]5(C)C(CC[C@]6(C)C5CC=C5C7CC(C)(C)CC(O)[C@]7(C)CC[C@]56C)C4(C)C)O[C@H](C(=O)O)[C@@H](O)[C@@H]3O)OC(CO)C(O)C2O)[C@H](O)[C@H](O)[C@H]1O` (stereo not given in full), the activity change, negative = thiol reactive was 22.1% [at 11.5 µM].

In the case of `CCC(C)C(C(=O)O)N1Cc2c(OCC=C(C)C)c(C)c(OC)c(C(=O)O)c2C1=O` (stereo not given), the Potency entry is “inactive”.

For `COc1cc(C)c(C(=O)NC2C(C)OC(OC3CCC(C)C4C3C=C(C)C3/C(C)=C\CC/C(C)=C/C5(C)C=C(C(=O)O)C(C)CC56OC(=O)/C(=C(\O)C34C)C6=O)C(O)C2(C)O)c(O)c1` (stereo not given), the activity change, negative = thiol reactive was 188% [at 11.5 µM].

For the compound `CC(C)CC(=O)OC[C@@]1(O)C[C@@]23CC[C@H]4[C@@](C)(CCC[C@@]4(C)C(=O)O)[C@@H]2CC[C@@H]1C3`, the Potency entry is “inactive”.

In the case of `COc1ccccc1N1CCN(CCCCNC(=O)c2ccc(-c3cscn3)cc2)CC1`, the Potency entry was “inactive”.

`CC(O)C(=O)/C=C/C=C/C(=O)OC1C=C2COC(=O)C2(O)C2(C)CCCC(C)(C)C12` (stereo not given): the Potency result is “inactive”.

On to `C[C@@H]1O[C@@H](O[C@H]2[C@H](O)[C@@H](O)[C@H](OC(=O)[C@]34CCC(C)(C)C[C@H]3C3=CCC5[C@@]6(C)CC[C@H](O[C@@H]7O[C@H](C(=O)O)[C@@H](O)[C@H](O)[C@H]7O)C(C)(C)C6CC[C@@]5(C)[C@]3(C)CC4)O[C@@H]2CO)[C@H](O)[C@H](O)[C@H]1O` (stereo not given in full), for which the activity change, negative = thiol reactive is 74.8% [at 11.5 µM].

`CCCNCCOc1ccc(NC(=O)c2c[nH]c3c2C(=O)CCC3)cc1F`: the Potency result was “inactive”.

For `C=C1CCC2C(C)(C)CCC[C@]2(C)[C@H]1CC/C(C)=C/C(=O)O` (stereo not given in full), the Potency entry is “inactive”.

On to `c1ccc2c(Nc3nnc(-c4ccncc4)s3)cccc2c1`, for which the Potency result is “inactive”.

For the compound `CC(C)CC(c1c(O)c(C=O)c(O)c(C=O)c1O)C1CCC(C)(O)C2CC(C(C)(C)O)CCC12C` (stereo not given), the Potency was 4.12 µM (active).

`CC(=O)O[C@H]1[C@H](OC(=O)C(C)C)[C@]2(C)OC3(CC[C@]2(C)[C@H]2CCC[C@]4(CO4)[C@]12C)COC(=O)C3` (stereo not given in full): the Potency entry was “inactive”.

`COC(=O)C1=CO[C@@H](O[C@@H]2O[C@H](CO)[C@@H](O)[C@H](O)[C@H]2O)[C@@H]2[C@@H](C)[C@@H](O)C(O)[C@H]12` (stereo not given in full): the Potency entry is “inactive”.

On to `COc1cc(O)c2c(c1Cl)CC(C)OC2=O` (stereo not given), for which the Potency entry was “inactive”.

For the compound `COc1cccc(CN(C(=O)CC(C)(C)C)C2CC(C(=O)N3CCNCC3)N(Cc3ccc4c(c3)OCO4)C2)c1` (stereo not given), the Potency entry was “inactive”.

For the compound `COc1ccc2c(c1)C=C1Cn3c-2c(C2CCCCC2)c2ccc(cc23)C(=O)NS(=O)(=O)N(C)CCOCCN(C)C1=O`, the Potency entry was “inactive”.

As for `CC1=CC[C@@]2(C)CC[C@@](O)(C(C)C)[C@@H]2[C@@H](O)C1`, the Potency result was “inactive”.

Take `C=CC1(C)C=C2CC[C@H]3[C@@](C)(C(=O)O)CCC[C@]3(C)C2CC1` (stereo not given in full): the Potency entry was “inactive”.

For `C/C=C(\C)C(=O)OC1C2(O)CC3=C4CC(=O)OC(c5ccoc5)C4(C)CCC3C(C)(C2=O)C(C(OC(C)=O)C(=O)OC)C1(C)C` (stereo not given), the Potency result was “inactive”.

For `COC(=O)C1(C)CCCC2(C)c3ccc(C(C)C)cc3C(O)C(O)C12` (stereo not given), the Potency entry is “inactive”.

For `C/C=C/C1OC2=C(C(=O)OC2(C)O)C(O)C1O` (stereo not given), the Potency entry is “inactive”.
